This assay deals with PXR:RXRa (NR concentration 270 nM, RXRa partner concentration 90 nM). The assay is described as follows: PBM binding z-score (relative to random genomic background probes); higher = stronger binding; sequences stand for … in GC…GCGATTGACAGCGTAGAATGAAGG
The method in brief:
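Ligand-free nuclear receptor dimers were applied to custom Agilent 4×180K protein-binding microarrays whose double-stranded probes carried direct-repeat seeds, single-nucleotide variants, half-site ablations and random human genomic background sequences in 34-nt variable regions. Incubation lasted 1 h. Binding z-scores were computed against the random background probes from regression-normalized fluorescence.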
For the sequence CAAACTAGGTCGAAGGTCAAAGTCGAGCCAACCA, the PBM binding z-score was 4.98.

As for GCGACTGGGGCATCAGCAGGTTACTATAACTTAA, the PBM binding z-score was -0.0216.

As to CGAACGAGGCCATGAGTTGATAGCAAATGCCGAT, the PBM binding z-score is -0.17.

ATCGAAATGTCGACGAGGTGAGTATACACCGTTT yielded a PBM binding z-score of -0.067.

Regarding CCTACTGCGCCAAAAAGGTCATTGATGCCGATAA, the PBM binding z-score amounted to 4.87.

In turn, TAGCCTAGGTCATGCGAGCCAGTATAGTGTCGGC showed a PBM binding z-score of 1.38.

Sequence CCTATTTGGTCAAGGTCACACACGCTATAGGTAC registered a PBM binding z-score of 4.1.

GGAAAGAGGGCAAGTTGATAGCAGAGTTTGATGG showed a PBM binding z-score of 1.29.

With ATACGTAGGTTAGCTGGGGTCATTCAGACTAGGC, the PBM binding z-score stood at 6.17.

Sequence GGAACGAGGGCAAGTTTATAGCAGAGTTTGATGG showed a PBM binding z-score of 1.13.

Sequence TAGCCTAGGTCAGATCGGGCCAGTTTACGCTATA had a PBM binding z-score of 1.13.

In turn, CCTTACGGCTCACGAGGTTATAGCACGACGAGCG registered a PBM binding z-score of 0.289.

Sequence GCTTTTAGATCAAGGTTAAGAAAGACTAAGCTAA yielded a PBM binding z-score of 0.507.

As for CGTCCAAGGTTAAAGGTCAGTGAAGAGATGACGG, the PBM binding z-score was 5.79.

For AGAATGAGGTTGTACGTAGATCAGGGAAGAAAGT, the PBM binding z-score came to 0.252.

Regarding CCTAGCAGTCCAATCTGGGTCACTCAAGGCTTGA, the PBM binding z-score amounted to 1.04.

As for AGAACGAGGGCACGCTGAGTCGATAGCAGAGTAG, the PBM binding z-score turned out to be 0.266.

Turning to AGAATGAGGTTATACGTATATCAGGGAAGAAAGT, the PBM binding z-score worked out at 1.45.

TCTAGTTGGTCAATGGTCACACACTCGAAATGCG gave a PBM binding z-score of 0.698.

Sequence GGAACGAGGGCAAAGTAGATAGCATCTGTCGACG gave a PBM binding z-score of 0.482.

AATACAGGGTCACTAGGACAGAGTAGGTACGAAT showed a PBM binding z-score of 3.17.

Regarding GTATCAAGGTGAATAGGTCGTTGATGAGTAGGCG, the PBM binding z-score was 0.996.

In turn, AGAATGTGGTTATACGTAGATCAGGGAAGAAAGT had a PBM binding z-score of 0.214.

The sequence GCTCGGAGGACAAGGTCAGAGCTTTGTCCGTAGA registered a PBM binding z-score of 1.55.

CGTCAAAGTTCAACTAAGGTAGCGTAAAGCACGC showed a PBM binding z-score of 5.03.

CCTTACGGGTCAAGCTTATAGCACGGGTGGTACG yielded a PBM binding z-score of 2.77.

As to TTACCAAGGTGAGCTGAGGTCGTTGACCCAACTC, the PBM binding z-score came to 5.01.

Regarding ATCTCGAGGTAAAGATAGTTCAGTGAATGCAAAT, the PBM binding z-score was 2.22.

The sequence GCGACTGGGGCAAAGCAGGTTACCATAAGGTTGG had a PBM binding z-score of 0.415.

Sequence CCCTACGGGTCAAGGTTATAGCACGGGTGGTACG returned a PBM binding z-score of 3.35.

Sequence TCATTTAGGTAATACAGGTGAAAGTCGGCATCTA returned a PBM binding z-score of 1.06.

The sequence CCTCGGAGGAGAACAGGAGGTCAGAGCTGCCAGA registered a PBM binding z-score of 1.87.

CCTGCTAGGTCATCGTCAGCTAATCTACAGTATG displayed a PBM binding z-score of 1.45.

As for CGTCCATGGTCAATGCTAGGTCAGTGAAAGCATT, the PBM binding z-score was determined as 0.368.

Turning to AGAACGAGGGCCCGCTGAGTTGATAGCAGAGTAG, the PBM binding z-score is -0.97.

Turning to CCGCGGAGGACAGAAGGTCAGAGCTGTCCGCTTT, the PBM binding z-score was 1.42.

Regarding TCTTGTAGATCAAGCAGGTTATGAAAGCCTGAGT, the PBM binding z-score was determined as 0.4.

As to ACTAGCAAGCCAAGGGTCACTCAAGATTAGTCCG, the PBM binding z-score was found to be 3.01.

Consider CTACCAAGGTGAACAAGGTCGCTGATTACTATTC, for which the PBM binding z-score was found to be 1.7.

As to TCGAGTAGGTTACCAATGGGGTATTCAGCTTTCT, the PBM binding z-score was 0.05.

These data come from the supplement of paper PMC6555819.
